# In the supplement of paper PMC6555819:
# Tests used:
# Experiment in all cases: PBM binding z-score (relative to random genomic background probes); higher = stronger binding; sequences stand for … in GC…GCGATTGACAGCGTAGAATGAAGG
# [1] = tested on: FXR:RXRa (NR concentration 270 nM, RXRa partner concentration 90 nM)
# Outline: (§1)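 Regression normalization was applied to scanned fluorescence from custom Agilent 4×180K protein-binding microarrays. Before scanning, arrays were incubated 1 h with ligand-free nuclear receptor dimers, and binding was detected with antibodies against each partner (one per run). Binding z-scores use the random background probes as reference.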
# [2] = tested on: LXRa:RXRa (NR concentration 270 nM, RXRa partner concentration 90 nM)
# Outline: as §1
# [3] = tested on: LXRa homodimer (NR concentration 270 nM)
# Outline: as §1
# [4] = tested on: LXRb:RXRa (NR concentration 270 nM, RXRa partner concentration 90 nM)
# Outline: as §1
# [5] = tested on: LXRb homodimer (NR concentration 270 nM)
# Outline: as §1
# [6] = tested on: PPARa:RXRa (NR concentration 270 nM, RXRa partner concentration 90 nM)
# Outline: as §1
# [7] = tested on: PPARg:RXRa (NR concentration 180 nM, RXRa partner concentration 90 nM)
# Outline: as §1
# [8] = tested on: PPARg:RXRa 270nM:90nM, anti-RXR (NR concentration 270 nM, RXRa partner concentration 90 nM)
# Outline: as §1
# [9] = tested on: PPARg:RXRa 30nM:10nM, anti-RXR (NR concentration 30 nM, RXRa partner concentration 10 nM)
# Outline: as §1
# [10] = tested on: PPARg:RXRa 90nM:30nM, anti-RXR (NR concentration 90 nM, RXRa partner concentration 30 nM)
# Outline: as §1
# [11] = tested on: PPARg:RXRa DBDmut IVT, anti-RXR (DBD mutation: RXRa K156A/R161A, NR concentration 270 nM, RXRa partner concentration 90 nM)
# Outline: as §1
# [12] = tested on: PPARg:RXRa IVT, anti-PPARg (NR concentration 270 nM, RXRa partner concentration 90 nM)
# Outline: as §1
# [13] = tested on: PPARg DBDmut:RXRa IVT, anti-PPARg (DBD mutation: PPARg1 K132A/R137A, NR concentration 270 nM, RXRa partner concentration 90 nM)
# Outline: as §1
# [14] = tested on: PPARg DBDmut IVT, anti-PPARg (DBD mutation: PPARg1 K132A/R137A, NR concentration 270 nM)
# Outline: as §1
# [15] = tested on: PPARg homodimer (NR concentration 180 nM)
# Outline: as §1
# [16] = tested on: PXR:RXRa (NR concentration 270 nM, RXRa partner concentration 90 nM)
# Outline: as §1
# [17] = tested on: PXR homodimer (NR concentration 270 nM)
# Outline: as §1
# [18] = tested on: RARa:RXR (NR concentration 270 nM, RXRa partner concentration 90 nM)
# Outline: as §1
# [19] = tested on: RARa homodimer (NR concentration 270 nM)
# Outline: as §1
# [20] = tested on: RARb:RXRa (NR concentration 270 nM, RXRa partner concentration 90 nM)
# Outline: as §1
Sequence,PBM binding z-score [1],PBM binding z-score [2],PBM binding z-score [3],PBM binding z-score [4],PBM binding z-score [5],PBM binding z-score [6],PBM binding z-score [7],PBM binding z-score [8],PBM binding z-score [9],PBM binding z-score [10],PBM binding z-score [11],PBM binding z-score [12],PBM binding z-score [13],PBM binding z-score [14],PBM binding z-score [15],PBM binding z-score [16],PBM binding z-score [17],PBM binding z-score [18],PBM binding z-score [19],PBM binding z-score [20]
GCTGCTAGGTCAGGGTGGTCAGCTAACGGGTACG,1.3,1.02,-0.198,0.35,-0.645,2.03,1.63,1.95,-0.181,1.09,2.9,2.83,0.0307,-1.27,1.2,0.451,-0.345,1.03,0.165,3.61
GGAACGAGGGCAAATTTGATAGCATCTGTCGACG,0.712,0.506,-0.407,0.682,0.0825,1.51,1.19,1.13,-0.00323,0.82,3.93,2.76,0.00863,-0.28,0.201,0.608,0.0405,0.115,0.0323,2.19
AGTCACAGTTCATCTAGGTAACGTAAGATATGCT,2.21,2.57,1.29,1.54,0.388,2.11,1.85,1.88,0.525,1.04,0.901,2.75,1.15,1.19,0.64,2.32,1.87,1.44,0.582,2.74
CCTCGGAGGCCAGAAGGTCAGAGCTGTCCGCTTT,1.46,1.39,-0.337,0.993,-0.99,1.97,-0.665,1.19,-0.826,0.521,-0.00859,-0.274,-1.71,-1.89,0.843,1.32,-0.625,2.12,-0.274,2.98
TGAATGAGGTTCTAAGATCAGGGAACGTTGCAAA,-0.725,-0.693,-0.989,-0.763,-0.398,-0.344,-0.0951,-0.03,-0.103,0.161,-0.614,0.0916,-0.614,-0.528,-0.83,-0.331,-0.563,-0.599,-0.564,-0.67
TCGTGTAGATCAAAGGTTAAGAAAGCCGAAGCCT,1.91,1.98,0.381,1.83,0.049,3.91,5.73,6.47,5.88,6.62,0.876,2.22,-0.315,-0.277,1.21,1.9,-0.215,2.68,0.495,1.86
GGAACGAGGGCATTCGAGTTGACAGCATGGCGAT,1.65,1.9,-0.394,-0.0362,-0.953,1.34,0.875,0.675,-0.547,-0.0204,2.98,2.46,0.222,-0.00883,-0.393,3.85,1.46,0.951,-0.555,1.87
AGAATGAGGTTACGATCAGGGAAACAGAATACAT,1.98,1.94,-0.122,1.75,-0.632,3.9,2.97,2.65,1.2,2.18,3.35,3.6,1.79,0.837,0.684,1.19,0.235,1.92,0.462,2.16
CCTCCTAGGTCAATGGTCAGCTAAAGCAGCTCGC,3.28,2.46,0.212,2.07,0.406,3.53,3.92,5.19,2.32,4.99,3.61,3.53,-0.066,0.119,2.06,1.28,-0.0378,1.98,0.584,3.77
TCGAGTAGGTTAGTCGGGGCATTCACCCAACATA,0.0292,0.103,-0.165,0.627,-0.651,0.713,0.0859,0.905,0.99,0.993,2.26,1.7,-0.581,-0.56,0.252,0.243,-0.193,0.377,0.343,0.447
TCGAGTAGGTTAGGGTCATTCAGAATGGCGTCGA,4.57,3.41,0.537,3.62,-0.146,4.66,3.15,4.16,2.2,3.52,2.47,2.77,-0.28,0.496,2.22,4.55,2.03,5.08,0.43,3.08
CCTACTGGGACAAAAAGGTCATTGATGCCGATAA,3.77,4.52,4.09,4.16,0.878,4.96,3.4,4.19,2.01,3.72,4,4.26,0.444,-0.273,3.86,4.85,4.14,5.36,1.97,3.94
CCTACTGGGCCAAAAACGTCATTGATGCCGATAA,-0.178,-0.282,-0.294,-0.357,-0.478,0.119,0.525,1.02,-0.141,0.509,2.89,2.22,-0.472,-0.737,0.2,-0.35,-0.449,-0.17,-0.624,-0.163
CAGAGTAGGTTATGGGGCATTCAGGCAACGGTGA,0.558,0.666,0.0454,0.833,-0.04,2.78,4.39,5.4,3.13,5.42,3.95,4.66,1.11,0.548,1.69,0.233,0.246,0.549,0.726,1.23
